# Data as given in the antibiotic and cytotoxicity screens of Wong et al. (2023).
# Screen size: about 39,000 compounds; about 3,300 (8.5%) were called active. What follows is part of a selection rich in actives, with near analogues and random picks from the rest.
# Tested on: HepG2
# Assay: cytotoxicity call (relative viability < 0.9)
# Details: 10 µM
row,Structure (SMILES),cytotoxicity call
1,COc1ccc(S(=O)(=O)N(C)C[C@@H]2Oc3ccc(NC(=O)Nc4c(C)noc4C)cc3CC(=O)N([C@H](C)CO)C[C@@H]2C)cc1,inactive
2,COc1ccc(NC(=O)N(C)C[C@@H]2OCCCC[C@H](C)Oc3ccc(NS(=O)(=O)c4c(C)noc4C)cc3C(=O)N([C@@H](C)CO)C[C@@H]2C)cc1,inactive
3,C[C@@H]1CN([C@H](C)CO)C(=O)c2cc(NS(=O)(=O)c3ccc(Cl)cc3)ccc2O[C@H]1CN(C)Cc1ccc(Cl)c(Cl)c1,inactive
4,CC(C)(C)S(=O)N1Cc2cc(C(=O)NCc3ccc(Oc4ccccc4)cc3)nc(-c3cccc(-c4cccc(F)c4)c3)c2[C@@H]1CCO (some centres undefined),active
5,COc1cc2c(cc1OC)[C@@]13ON=C(c4ccc(OCCOC(=O)NCCCCCC(=O)NO)cc4)[C@@H]1CCN3CC2,inactive
6,Nc1ncnc2c1ncn2[C@@H]1O[C@H](CO)[C@@H](O)[C@H]1O,inactive
7,C[C@@H]1CCCCO[C@@H](CN(C)C(=O)Nc2ccc3c(c2)OCO3)[C@H](C)CN([C@H](C)CO)C(=O)c2cc(NC(=O)c3ccncc3)ccc2O1,inactive
8,CO[C@H]1CN(C)C(=O)c2ccc(NS(C)(=O)=O)cc2OC[C@@H](C)N(C(=O)CN(C)C)C[C@@H]1C,inactive
9,C[C@@H]1CN([C@@H](C)CO)C(=O)c2cc(NC(=O)Nc3ccc(C(F)(F)F)cc3)ccc2O[C@@H](C)CCCCO[C@H]1CN(C)C,inactive
10,COc1ccc(S(=O)(=O)N(C)C[C@@H]2Oc3c(NS(=O)(=O)c4ccc(F)cc4)cccc3C(=O)N([C@H](C)CO)C[C@H]2C)cc1,inactive
11,C[C@@H]1CN([C@@H](C)CO)C(=O)c2cccc(NC(=O)Nc3ccc(C(F)(F)F)cc3)c2O[C@H]1CN(C)C(=O)NC1CCCCC1,active
12,C[C@H](CO)N1C[C@H](C)[C@@H](CN(C)Cc2ccncc2)Oc2ccc(NC(=O)Nc3ccc(C(F)(F)F)cc3)cc2C1=O,inactive
13,C[C@H](CO)N1C[C@H](C)[C@@H](CN(C)Cc2ccc(Oc3ccccc3)cc2)Oc2ccc(NC(=O)Cc3cn(C)c4ccccc34)cc2C1=O,active
14,C[C@@H]1CCCCO[C@H](CN(C)C(=O)Nc2ccc(F)cc2)[C@@H](C)CN([C@H](C)CO)C(=O)c2cc(NC(=O)C3CCCCC3)ccc2O1,inactive
15,C[C@H]1CN([C@@H](C)CO)S(=O)(=O)c2ccc(-c3ccc(C(=O)N(C)C)cc3)cc2O[C@@H]1CN(C)C(=O)C1CCC1,inactive
16,C[C@@H]1CN([C@@H](C)CO)C(=O)c2cc(-c3ccc(C(=O)N(C)C)cc3)cnc2O[C@@H]1CN(C)C(=O)c1cccnc1,inactive
17,C[C@H](CO)N1C[C@H](C)[C@@H](CN(C)C(=O)Nc2cccc3ccccc23)OCCCC[C@H](C)Oc2ccc(NC(=O)Nc3ccc4c(c3)OCO4)cc2C1=O,inactive
18,COc1ccccc1NC(=O)N(C)C[C@@H]1Oc2ncc(C#CCN(C)C)cc2C(=O)N([C@@H](C)CO)C[C@H]1C,active
19,C[C@H](CO)N1C[C@H](C)[C@@H](CN(C)C(=O)Nc2ccc(C(F)(F)F)cc2)Oc2ccc(NC(=O)C3CCCCC3)cc2CC1=O,inactive
20,CNC(=O)C[C@H]1CC[C@H]2[C@@H](COC[C@@H](O)CN2C(=O)Nc2ccc3c(c2)OCO3)O1,inactive
21,Cc1noc(C)c1NC(=O)Nc1ccc2c(c1)C(=O)N([C@H](C)CO)C[C@H](C)[C@@H](CN(C)C(=O)Nc1c(C)noc1C)OCCCC[C@H](C)O2,inactive
22,COc1ccc(S(=O)(=O)N(C)C[C@H]2OCCCC[C@@H](C)Oc3ccc(NS(=O)(=O)c4ccc(Cl)cc4)cc3C(=O)N([C@H](C)CO)C[C@H]2C)cc1,active

row,Structure (SMILES),cytotoxicity call
1,Cc1noc(C)c1NC(=O)N(C)C[C@H]1OCCCC[C@@H](C)Oc2ccc(NC(=O)Nc3ccc(C(F)(F)F)cc3)cc2C(=O)N([C@H](C)CO)C[C@@H]1C,inactive
2,Cc1noc(C)c1NC(=O)N(C)C[C@H]1Oc2ncc(C#CCN(C)C)cc2C(=O)N([C@@H](C)CO)C[C@H]1C,inactive
3,COc1ccc(S(=O)(=O)N(C)C[C@@H]2Oc3ccc(NC(=O)CCCN(C)C)cc3C(=O)N([C@@H](C)CO)C[C@H]2C)cc1,inactive
4,C#CCN1C(=O)N(C(=O)c2ccccc2)[C@@H]2c3ccccc3O[C@@]1(COCc1ccc(OC)cc1)[C@@H]2CO[Si](C)(C)C(C)(C)C,inactive
5,C[C@@H]1CN([C@H](C)CO)C(=O)c2cccc(NS(=O)(=O)c3cn(C)cn3)c2O[C@@H]1CN(C)Cc1ccncc1,inactive
6,COc1ccc([Si](C)(C)[C@@H]2[C@@H](CCn3cc(CCO)nn3)O[C@]3(C(=O)N(Cc4ccc(N5C(=O)c6cccc7cccc5c67)cc4)c4ccccc43)[C@H]2C)cc1,active
7,COC(=O)c1c2oc(c1C(=O)OC)C(=O)N(C)Cc1cn(nn1)C[C@@H](Cc1ccccc1)NC(=O)N[C@H](COC(=O)NCCCCCC(=O)NO)CC2,inactive
8,c1cn2c3c(n1)CCCc3c1cc(C3CCCCC3)ccc12,inactive
9,COCC#Cc1ccc2c(c1)O[C@@H](CN(C)S(=O)(=O)c1ccc(C)cc1)[C@H](C)CN([C@@H](C)CO)S2(=O)=O,inactive
10,C[C@@H]1CCCCO[C@H](CN(C)C(=O)Nc2ccc(F)cc2)[C@@H](C)CN([C@@H](C)CO)C(=O)c2cc(NC(=O)Cc3ccccc3)ccc2O1,inactive
11,CCCNC(=O)N1C[C@H](C)[C@H](OC)CN(C)C(=O)c2ccc(NS(=O)(=O)CC(F)(F)F)cc2OC[C@@H]1C,inactive
12,CCOC(=O)c1cccc(N)c1.CS(=O)(=O)O,inactive
13,CNC[C@H]1Oc2ccc(NS(=O)(=O)c3cn(C)cn3)cc2CC(=O)N([C@@H](C)CO)C[C@H]1C,inactive
14,C[C@@H]1CN([C@H](C)CO)C(=O)c2cc(NC(=O)Nc3ccccc3)ccc2O[C@@H](C)CCCCO[C@@H]1CN(C)C(=O)NC1CCCCC1,inactive
15,C[C@H](NC(=O)[C@@H]1CCCC[C@H]1C(=O)O)c1ccccc1.C[C@H](NC(=O)[C@H]1CCCC[C@H]1C(=O)O)c1ccccc1,inactive
16,C[C@@H]1CCCCO[C@H](CN(C)S(=O)(=O)c2ccc(Cl)cc2)[C@@H](C)CN([C@H](C)CO)C(=O)c2cc(NC(=O)Cc3ccccc3)ccc2O1,active
17,C[C@H](CO)N1C[C@H](C)[C@@H](CN(C)S(C)(=O)=O)Oc2c(NC(=O)NC3CCCCC3)cccc2C1=O,inactive
18,O=S(=O)(NCCCCN(C/C=C/c1ccccc1)C/C=C/c1ccccc1)c1cccc2cnccc12,inactive
19,CN(Cc1ccc(C(C)(C)C)cc1)Cc1cccc2ccccc12,inactive
20,CC(=O)N1CCC[C@H](C(=O)O)C1,inactive
21,C[C@@H]1CCCCO[C@H](CN(C)CC2CCCCC2)[C@H](C)CN([C@@H](C)CO)C(=O)c2cc(NC(=O)Nc3ccc4c(c3)OCO4)ccc2O1,active
22,COc1cccc(NC(=O)N(C)C[C@@H]2Oc3cc(C#Cc4ccncc4)ccc3S(=O)(=O)N([C@@H](C)CO)C[C@@H]2C)c1,active

row,Structure (SMILES),cytotoxicity call
1,CO[C@@H]1CN(C)C(=O)c2cc(NS(=O)(=O)CC(F)(F)F)ccc2OC[C@H](C)N(C(=O)c2ccc3c(c2)OCO3)C[C@@H]1C,inactive
2,COc1ccc(NC(=O)Nc2ccc3c(c2)C(=O)N([C@@H](C)CO)C[C@@H](C)[C@H](CN(C)Cc2ccc(-c4ccccc4)cc2)O3)cc1,active
3,C[C@H]1CCCCO[C@H](CN(C)S(=O)(=O)c2ccccc2)[C@@H](C)CN([C@@H](C)CO)C(=O)c2cc(NC(=O)Nc3ccccc3)ccc2O1,inactive
4,CC(C)NC(=O)N(C)C[C@@H]1Oc2c(NC(=O)Nc3ccc4c(c3)OCO4)cccc2C(=O)N([C@H](C)CO)C[C@@H]1C,inactive
5,C[C@H]1CCCCO[C@H](CN(C)S(=O)(=O)c2cccs2)[C@@H](C)CN([C@@H](C)CO)C(=O)c2cc(NC(=O)Nc3ccc(F)cc3)ccc2O1,inactive
6,c1cnc2ccc3ncccc3c2c1,inactive
7,COCC(=O)Nc1ccc2c(c1)C(=O)N(C)C[C@@H](OC)[C@H](C)CN(C(=O)Nc1ccccc1F)[C@H](C)CO2,inactive
8,CN1CCN(C(=O)C[C@@H]2CC[C@H]3[C@@H](COc4ccc(NC(=O)C5CCOCC5)cc4C(=O)N3C)O2)CC1,inactive
9,Cc1ccc(S(=O)(=O)N(C)C[C@@H]2Oc3ccc(NC(=O)NC(C)C)cc3C(=O)N([C@H](C)CO)C[C@@H]2C)cc1,inactive
10,O=c1c(O)c(-c2ccc(O)cc2)oc2ccccc12,active
11,COc1ccc(S(=O)(=O)N(C)C[C@H]2Oc3c(NS(=O)(=O)c4cn(C)cn4)cccc3C(=O)N([C@H](C)CO)C[C@@H]2C)cc1,inactive
12,O=C(NC1CCC1)[C@H]1[C@H](CO)[C@H]2Cn3c(cccc3=O)[C@H]2N1CC1CCOCC1,inactive
13,O=c1ccn([C@@H]2O[C@H](CO)[C@@H](O)[C@H]2O)c(=O)[nH]1,inactive
14,COc1ccc(NC(=O)Nc2ccc3c(c2)CC(=O)N([C@@H](C)CO)C[C@@H](C)[C@H](CN(C)Cc2ccc(-c4ccccc4)cc2)O3)cc1,active
15,COc1ccc(NC(=O)Nc2ccc3c(c2)C(=O)N([C@@H](C)CO)C[C@@H](C)[C@@H](CN(C)Cc2ccc(C(F)(F)F)cc2)OCCCC[C@@H](C)O3)cc1,inactive
16,Nc1nc(=S)c2ncn([C@@H]3O[C@H](CO)[C@@H](O)[C@H]3O)c2[nH]1,active
17,C[C@@H]1CN([C@@H](C)CO)C(=O)Cc2cc(NC(=O)CCC(F)(F)F)ccc2O[C@H]1CN(C)Cc1ccc(C(F)(F)F)cc1,inactive
18,O=C(C[C@@H]1CC=CCCC(=O)OC[C@@H](Cc2c[nH]c3ccccc23)NC1=O)N[C@@H](CO)Cc1ccccc1,inactive
19,O=c1[nH]c2cc(C(F)(F)F)c(N3CCOCC3)cc2n(CP(=O)(O)O)c1=O,inactive
20,Cc1cc(C(=O)Nc2cccc3c2O[C@H](CN(C)C(=O)NC(C)C)[C@@H](C)CN([C@@H](C)CO)C3=O)n(C)n1,inactive
